In ChEMBL document CHEMBL3988442, “University of Dundee, Small-Polar-MMV Screening Library” (2021):
The campaign covered roughly 53,000 compounds. About 900 (1.7%) showed an effect of 50% or more. Shown is part of a subset that was picked to be rich in strong results.

Each compound was assayed on Mycobacterium tuberculosis (assay: Cornell - Phenotypic assay to identify agents that inhibit growth of Mycobacterium tuberculosis). Conditions: 10 mM as filed; unlikely as a test dose.
Format: functional
Set-up: scale not given: direction of the effect not stated beside the values

| Structure (SMILES) | Percent Effect [%] |
| --- | --- |
| Cc1cnc(C)c(N2CCC(C(=O)O)(n3ccc(C(C)(C)C)n3)CC2)n1 | 5.905 |
| CNC(=O)C1(C)CN(c2nnc(C)c3ccccc23)CCO1 (stereo not drawn) | 14 |
| O=C(COc1coc(CN2CCCCC2)cc1=O)c1ccccc1 | -5.787 |
| COc1ccc(CN(C)[C@@H]2CN(C(=O)c3cccnc3)C[C@H]2O)cc1 | 29.94 |
| CN1C(=O)C2(CCN(C(=O)C3CCOCC3)CC2)c2ccccc21 | 10.41 |
| CCCN(CCn1c(=O)oc2ccccc21)CC1CC1 | 69.63 |
| CCOCCCn1c(NC(=O)c2scnc2C)nc2ccccc21 | 74.98 |
| COC[C@@H]1CCC[C@]12CN(CCc1ccccc1)CCO2.O=C(O)C(F)(F)F | -4.553 |
| Fc1ccc(N2CCC3(CC2)CC(OCc2cccnc2)CO3)cc1.O=C(O)C(F)(F)F (stereo not drawn) | 62.76 |
| CCC(O)Cn1nc(-c2ccc(C(=O)O)cc2)cc1-c1cccc(F)c1 (stereo not drawn) | -3.821 |
| Cn1ccc(C2CCCCCN2C(=O)c2cccnc2)n1 (stereo not drawn) | -55.79 |
| N#Cc1ccc(N2CCC(OCCc3ccccc3)CC2)nc1 | 51.1 |
| CCN1CC(COC(=O)c2ccccc2Cl)CC1=O (stereo not drawn) | 9.93 |
| COc1ccc2c(c1)OCC(Cc1ccc(C)nc1N)C2 (stereo not drawn) | 9.156 |
| COCC(=O)N1CCCCC1c1nc(CN(C)C(C)=O)cc(N(C)C)n1 (stereo not drawn) | -40.24 |
| c1cc(-c2cscn2)cc(N2CCC(NCCc3cccs3)CC2)c1 | 60.71 |
| COc1cccc(CCC2CCCN(C(=O)c3ccc(OC)o3)C2)c1 (stereo not drawn) | 67.76 |
| CC(=O)N1CCC2(C1)c1ccccc1S(=O)(=O)N2Cc1ccccc1 (stereo not drawn) | -2.139 |
| Cc1ccc(-n2cnnn2)cc1NCC(=O)Nc1cc(F)ccc1F | 11.17 |
| CN1CC(=O)c2sc(NCCc3ccccc3)nc2C1 | -47.63 |
| COCc1ccc(CNc2cnn(C(C)(C)C)c(=O)c2Cl)cc1 | 55.73 |
| CN1C(=O)COc2cc(NC(=O)CCc3nc4cccnc4[nH]3)ccc21 | 11.88 |
| Cc1nccn1-c1ccc(=O)n(CCNC(=O)Cc2ccccc2)n1 | 4.846 |
| CCOc1ccc(NC(=O)c2[nH]c(C)cc2C)cc1CO | 102.6 |
| CCN(Cc1ncc(C(C)(C)C)o1)Cc1ccccc1C | -5.269 |

| Structure (SMILES) | Percent Effect [%] |
| --- | --- |
| Cc1ccc(CN(CCCn2ccnc2)Cc2ccccc2O)s1.O=C(O)CC(O)(CC(=O)O)C(=O)O | -13.23 |
| COCCCNCc1cc(O)c2cc(C)cc(C)c2n1 | 3.207 |
| CN1CCCc2cc(-c3cncn3CCNC3CCS(=O)(=O)C3)ccc21.Cl (stereo not drawn) | 6.115 |
| CN(C)Cc1cnn(-c2ccccc2C(=O)NCCC2CCCN2C)c1 (stereo not drawn) | 17.58 |
| O=C(O)C(F)(F)F.c1coc(CN2CCc3nnc(COc4cncnc4)n3CC2)c1 | 21.79 |
| Cc1cc(CNCc2c(C)n(CC(C)C)c3ccccc23)[nH]n1 | 57.75 |
| O=c1[nH]c2nc(N3CCSCC3)ncc2c(=O)n1-c1cccc(F)c1 | 12.37 |
| Cc1nnc(SCC(=O)c2cc3c(cc2Cl)NC(=O)C3)s1 | 21.14 |
| O=C(CNc1ccccc1Cl)Nc1cc(-n2cnnn2)ccc1F | 22.69 |
| Cc1nnsc1C(=O)N1CCC(c2nc3ccccc3[nH]2)CC1 | 0.6445 |
| CCS(=O)(=O)Nc1cnn(Cc2cccc(C)c2)c1 | 56.26 |
| O=C(O)c1coc(COc2cccc(F)c2)n1 | 15.94 |
| CCN(CC)CCNS(=O)(=O)c1cccc(CSC)c1 | 5.575 |
| COc1ccc(-c2nc(CNC(C)Cn3cccn3)cs2)cc1 (stereo not drawn) | 49.5 |
| CCOc1nnc(CN(C)C2CCCN(c3cccnn3)C2)s1 (stereo not drawn) | 26.02 |
| Cc1cn2nc(N3CCn4c(nnc4C(C)C)C3)sc2n1 | -4.534 |
| NCCc1cccc(CN2CCN(c3cccc(Cl)c3)C(=O)C2)c1 | 12.48 |
| OC1CCN(Cc2cc3c(cc2Br)OCCO3)CC1 | 5.885 |
| O=C(NCCNc1ncccn1)c1ccc(Br)cc1 | -16.37 |
| COCC(=O)N1CCN(C)CC(Cc2cc(N(C)C)ncn2)C1 (stereo not drawn) | 14.46 |
| O=C(c1cnc(O)cn1)N1C[C@@H]2CC[C@H](C1)N(Cc1ccccc1)C2 | 9.482 |
| Cc1ccc(C(=O)Nc2nc(C)no2)cc1 | 27.63 |
| CN1CC(Nc2nc3c(cnn3C(C)(C)C)c(=O)[nH]2)CCC1=O (stereo not drawn) | 12.63 |
| Cn1ncc2c(NCCOc3ccc(F)cc3)nc(C3CCCC3)nc21 | 105.9 |
| O=C(CCN1CCCC1)N1CC[C@@H](c2ccc3ccccc3c2)[C@H](O)C1 | 59.79 |

| Structure (SMILES) | Percent Effect [%] |
| --- | --- |
| Cc1ccc(-c2nc(CC(=O)NCC3CCOC3)cs2)o1 (stereo not drawn) | 19.26 |
| O=C(c1nc(Cc2c[nH]c3ccccc23)no1)N1CCCCC1 | -4.941 |
| C=C(C)COc1ccccc1C(=O)NCc1nc(C)cc(=O)[nH]1 | 11.83 |
| Oc1nc(N2CCCC2)nc2c1CCN(Cc1ccsc1)CC2 | 2.378 |
| Cc1ccc(CN2CCc3nnc(CN4CCCC4=O)n3CC2)s1.O=C(O)C(F)(F)F | 32.68 |
| Cc1nccn1C1CCCN(C(=O)c2ccc3c(c2)nc(C)n3C)C1 (stereo not drawn) | -4.275 |
| Cc1ccccc1OC1CCN(CC(=O)Nc2cn(C)nc2C)CC1 | 69.1 |
| Cc1ccc(CN2CCC3(CC2)NC(=O)CC3c2ccccc2)s1.O=C(O)C(F)(F)F (stereo not drawn) | 1.118 |
| CCN(C)S(=O)(=O)N(CC)Cc1ccc2c(c1)OCO2 | 26.78 |
| CC1(C)OC(=O)N(CC(=O)N2CCC(c3ccccc3Cl)C2)C1=O (stereo not drawn) | 25.58 |
| CN1CCC(c2cc(CCO)ncn2)C1 (stereo not drawn) | -9.182 |
| Cc1noc(C)c1C(=O)N1CCCC1(C)C(=O)NC1CCCC1 (stereo not drawn) | -3.819 |
| Cc1noc(NC(=O)c2cccc(Br)c2)n1 | 106.3 |
| Cc1cc2nc(C(C)C)cc(NCc3ccncc3)n2n1 | -23.44 |
| O=C(NCc1cccnc1)C1=NN(c2ccccc2)C(=O)CN1 | -12.05 |
| CC(=O)Nc1nc(C2CCN(C(C)C)CC2)cs1 | -15.97 |
| Cc1cc(C(N)=O)ccc1NC(=O)N1CCN(c2cccs2)CC1 | 67.2 |
| CN(CCCc1cnn(C)c1)Cc1cc2n(n1)CCCNC2 | 18.02 |
| COCCN1CCN(S(=O)(=O)c2ccccc2)Cc2cccnc21.O=C(O)C(F)(F)F | 12.13 |
| Cc1cc(N2CCCC2Cn2nc(C)cc2C)n2ncnc2n1 (stereo not drawn) | -13.82 |
| COCCn1cncc1CN1CCCC(C)(c2ccccc2)C1 (stereo not drawn) | 16.9 |
| CNc1nc2c(s1)C(c1ccc(Cl)cc1Cl)CC(=O)N2 (stereo not drawn) | 15.33 |
| O=c1c2ccccc2nc2n1CCN(Cc1cccs1)CC2 | 20.89 |
